Bioassay records from PubChem BioAssay.
This is a sample that favours compounds with a hit; in the whole collection about 1.7% have one here.
KCNH2 3.1 block = qHTS for Inhibitors of KCHN2 3.1: Mutant qHTS. U2OS KCNH2 3.1, thallium flux FluxOr; stronger effect = lower value. activity change, % (tested at about 1.8 µM). 340,000 tested, 0.95% active. AID 720553, 2013;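 active = maximum activity change below -70%; inconclusive = maximum activity change from -70% to -50%; inactive = maximum activity change above -50%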;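 also: thallium influx rate constant from kinetic fluorescence after stimulation buffer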
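Virally transduced U2OS (3.1 isoform, 4 h infection in dark at RT) → overnight 37 C → FluxOr + Red40 in HBSS/HEPES, 45 min → stimulation buffer, 2 min kinetic read → rate constant vs DMSO controls.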
TRPML1 ag = qHTS for Agonists of the Human Mucolipin Transient Receptor Potential 1 (TRPML1); AID 624414, 2012; Mucolipin-1 (Homo sapiens), Q9GZU1; activation, % (no concentration beside the values); 410,000 tested, 0.12% active; TRPML1-expressing cells, Ca2+ dye fluorescence, FDSS; in the data active = activation above about 50%; inconclusive = mostly about 30% to 49%
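Agonist activity was taken from a 110 s kinetic Ca2+ dye read on the FDSS after pinning compounds onto TRPML1-DL cells. The cells were seeded at 1,500/well with Tet inducer, incubated about 16 h, then dye-loaded at room temperature.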
KCNH2 WT inh = qHTS for Inhibitors of KCHN2 3.1: Wildtype qHTS. Voltage-gated inwardly rectifying potassium channel KCNH2 (Homo sapiens), Q12809. U2OS, BacMam KCNH2, thallium flux FluxOr; stronger effect = lower value. activity change, % at 1.84 µM. 340,000 tested, 0.37% active. AID 720551, 2013;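 active = maximum activity change below -70%; inconclusive = maximum activity change between -70% and -50%; inactive = maximum activity change above -50%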
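U2OS cells transduced with wild-type KCNH2 virus are loaded with FluxOr dye for 45 min, and thallium flux is measured in kinetic reads before and after stimulation buffer. Rate constants are normalized to DMSO controls.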
TRHR PAM = qHTS for Small Molecule Agonists and Allosteric Enhancers of Human TRH Receptor: Primary Screen for Enhancers; Thyrotropin-releasing hormone receptor (Homo sapiens), P34981; TRHR cells, fluo-8 calcium fluorescence, EC20 TRH enhancement; enhancement, % at 2 µM; 360,000 tested, 0.66% active; AID 493056, 2011; in the data active = enhancement above about 30%
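TRHR-expressing cells loaded with fluo-8 calcium dye were read kinetically (ex 480/em 530) during compound addition, then stimulated with an EC20 of TRH (10 nM final). Enhancement of the Gq-mediated intracellular calcium response was scored.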
TRHR ag = qHTS for Small Molecule Agonists and Allosteric Enhancers of Human TRH Receptor: Primary Screen for Agonists; TRHR cells, calcium flux fluo-8, FDSS agonist mode; 360,000 tested, 0.18% active; Thyrotropin-releasing hormone receptor (Homo sapiens), P34981; AID 493084, 2011; activation, % at 2 µM; in the data active = activation above about 30%
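In this calcium-flux screen, cells bearing human TRHR are dye-loaded with fluo-8, baselined for 10 cycles, then exposed to library compounds; positive kinetic calcium responses during the agonist phase mark hits, with TRH as control.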
TRPML1 blocker = qHTS for Inhibitors of the Human Mucolipin Transient Receptor Potential 1 (TRPML1). Mucolipin-1 (Homo sapiens), Q9GZU1. TRPML1-inducible cells, Ca2+ dye fluorescence, FDSS; stronger effect = lower value; inhibition of EC80 agonist-evoked calcium signal. activity change, negative = inhibition, % (no concentration beside the values). 390,000 tested, 0.02% active; in the data active = activity change below about -50%; inconclusive = between about -30% and that limit;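 also: stimulus is agonist 54-4 at its EC80 concentration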
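Tet-induced TRPML1-DL cells loaded with Ca8 no-wash calcium dye were read kinetically on FDSS. Compound addition was followed by EC80 agonist 54-4 (4 uM final); inhibition was read over 110 s.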
Of the large screens only hits and unclear results are named; the others gave an inactive call.

CCc1cc2c(cc3c(=O)n(CC(=O)N4CCCCC4)ncn32)s1	none (no result: KCNH2 3.1 block, KCNH2 WT inh)
O=C(Nc1ccccc1Cl)c1ccc(Cl)cc1Cl	KCNH2 3.1 block -72
Cc1ccc(N2CCN(C(=O)c3ccccc3)CC2)c(C)c1	none
Cc1cccc(C)c1NC(=O)CN(C)C(C)C(=O)Nc1ccccc1-c1ccccc1 (centres undefined)	none
CC(C)(C)NC(=O)C1N(c2cccnc2)C(=O)C2C(C(=O)Nc3ccccc3)C3(C)C=CC21O3 (centres undefined)	none
Cc1ccc(C2c3c(-c4cc(C)ccc4O)n[nH]c3C(=O)N2Cc2ccco2)cc1 (centres undefined)	none (no result: KCNH2 3.1 block, KCNH2 WT inh)
COCCCNC(=O)c1c(NC(=O)c2nc(S(C)(=O)=O)ncc2Cl)sc2c1CCCC2	none (no result: KCNH2 3.1 block, KCNH2 WT inh)
COC(=O)Cc1c(C)c2ccc(OCC(=O)N(C)C)cc2oc1=O	TRHR PAM 30.4
O=C(NC1c2ccccc2Oc2ccccc21)c1ccc([N+](=O)[O-])cc1	KCNH2 3.1 block -100, KCNH2 WT inh inconclusive (no result: TRHR PAM, TRHR ag)
Cc1cc2nc3s/c(=C/c4ccc(-c5ccccc5C(=O)O)o4)c(=O)n3c2cc1C	TRHR ag 77
CCCCn1c(N)c(N(CCOC)C(=O)c2cc(-c3ccccc3Cl)nc3ccccc23)c(=O)[nH]c1=O	none
CC(C)CCn1c(Sc2nc3ccccc3o2)nc2c1c(=O)[nH]c(=O)n2C	none
CCCOc1ccc(C(=O)NC(=S)NNC(=O)c2c(-c3ccccc3)noc2C)cc1	TRPML1 ag 65, TRHR ag 48
CC(=O)N1c2ccc(S(=O)(=O)NCCC(=O)N3CCC(C)CC3)cc2CC1C (centres undefined)	TRHR PAM 32.3
CN1CCc2c(sc3c2C(=O)NC(c2ccc(OC(=O)c4ccc(C(C)(C)C)cc4)cc2)N3)C1 (centres undefined)	TRPML1 ag inconclusive, TRHR ag 121 (no result: KCNH2 3.1 block, KCNH2 WT inh)
O=C(/C=C/c1ccccc1)N1CCN(Cc2cc(=O)n3nc(-c4ccccc4Cl)sc3n2)CC1	none (no result: KCNH2 3.1 block, KCNH2 WT inh)
Cc1ccccc1CN(C)C(C)C(=O)Nc1ccccc1F (centres undefined)	TRHR PAM 40
Cc1ccc(N=Nc2c(C)[nH]n(-c3ccccc3)c2=O)cc1Br	none (no result: TRPML1 ag, TRPML1 blocker)
Cc1ccc2nc(/C(C#N)=C\c3ccc([N+](=O)[O-])o3)[nH]c2c1	TRPML1 blocker inconclusive
Cc1cc(C)c(C(=O)COC(=O)c2cccc(S(=O)(=O)NCc3ccccc3)c2)cc1C	none
COc1ccc(N2C(=O)c3ccc(C(=O)Nc4cc(OC)ccc4OC)cc3C2=O)cc1	KCNH2 3.1 block -96
CCCCCCCN1CCC(=O)N([C@H](CO)Cc2ccccc2)CC1	KCNH2 3.1 block -109, KCNH2 WT inh inconclusive
Cc1cc(Br)ccc1NC(=O)CNC(=O)CN(C)Cc1nc2ccccc2c(=O)[nH]1	KCNH2 3.1 block -99
CCC1Nc2ncnc(N3CCN(c4ccccc4)CC3)c2N(Cc2ccc(Br)cc2)C1=O (centres undefined)	KCNH2 3.1 block -88
O=C(Nc1ccccc1SCC1CSc2nc3ccccc3c(=O)n21)c1ccccc1 (centres undefined)	none
COC(=O)c1c(C)cccc1C1CN=NC12Cc1ccccc1C2=O (centres undefined)	TRPML1 ag 113 (no result: TRHR PAM, TRHR ag)
CC(=O)N1c2ccc(S(=O)(=O)NCCC(=O)NCc3ccc(F)cc3)cc2CC1C (centres undefined)	none
CCOC(=O)/C(=C/c1ccc(OC(F)F)cc1)C1=Nn2c(nnc2-c2ccc(Cl)cc2)SC1	KCNH2 3.1 block -83, KCNH2 WT inh inconclusive (no result: TRHR PAM, TRHR ag)
CC(C)Oc1ccc(C(=O)N2CC(=O)Nc3ccc(F)cc3C2c2ccc(F)cc2)cc1 (centres undefined)	none (no result: KCNH2 3.1 block, KCNH2 WT inh)
CCC(=O)N1CCCC(C)(C(=O)Nc2nccc3ccccc23)C1 (centres undefined)	TRPML1 blocker inconclusive (no result: KCNH2 3.1 block, KCNH2 WT inh, TRHR PAM, TRHR ag)
O=C1CCN(CCc2ccccc2)CCN1[C@H](CSc1ccccc1)Cc1ccccc1	KCNH2 3.1 block -103, KCNH2 WT inh -141
O=C(Nc1ccccc1SCC1CSc2nc3ccccc3c(=O)n21)c1cccc(Cl)c1 (centres undefined)	KCNH2 3.1 block -84
Cc1c(CCOC(=O)C23CC4CC(CC(C4)C2)C3)sc[n+]1CC#N	TRHR PAM 40.6
CS(=O)(=O)c1ccc2nc(NC3(C(F)(F)F)N=C4SCCN4C3=O)sc2c1 (centres undefined)	KCNH2 WT inh -85
Cc1ccc(S(=O)(=O)NN=C(c2ccccc2)c2cccs2)cc1	none (no result: TRHR PAM, TRHR ag)
CN1CCN(CC(=O)NC(=O)NC2CCCCC2)CC1	none
Cc1ccc(C)c(-c2nc(Cn3c(=O)cc(-c4ccccc4)c4c(C)nn(C)c43)c(C)o2)c1	TRHR ag 32 (no result: KCNH2 3.1 block, KCNH2 WT inh)
Cn1c(Cl)c(/C=N/OC(=O)c2cccc(Cl)c2)c2ccccc21	none
OC(c1cccnc1)c1nc(-c2ccc3c(c2)OCO3)cs1 (centres undefined)	none (no result: KCNH2 3.1 block, KCNH2 WT inh, TRHR PAM, TRHR ag, TRPML1 blocker)
O=C(N1CCOCC1)N(Cc1cccs1)C1CCCC1	KCNH2 3.1 block -79.9
COC(=O)CSc1nnc(Cc2ccccc2)n1-c1ccc(C)cc1	KCNH2 3.1 block -98
Cc1cc(C)cc(NC(=S)N2CCC(NC(=O)C3CCCCC3)CC2)c1	none
Cc1ccc(OCC(=O)Nc2ccccc2N2CCCC2)c(C)c1	KCNH2 WT inh active
Cc1ccc(C(=O)C(C)OC(=O)Cn2[nH]c(=O)c3ccccc3c2=O)cc1 (centres undefined)	none
COc1ccc(NC(=O)CN(C)C(=O)c2ccc(S(=O)(=O)Nc3ccccc3C)cc2)cc1	none
O=C(CC1Sc2ncnn2C1=O)Nc1ccccc1 (centres undefined)	TRHR PAM 30
CCOC(=O)c1nnn(CC(=O)N2N=C(c3ccc(Cl)cc3)CC2c2ccc(OC)cc2)c1C(=O)OCC (centres undefined)	KCNH2 3.1 block inconclusive, KCNH2 WT inh -76
Cc1ccc(C(=O)N/C(=C/c2ccco2)C(=O)NCCCn2ccnc2)cc1	KCNH2 3.1 block -93, KCNH2 WT inh inconclusive
O=C(NCCc1ccccc1)C1CCN(Cc2cc3ccccc3n2Cc2cccc(Cl)c2)CC1	TRHR PAM 31 (no result: KCNH2 3.1 block, KCNH2 WT inh)
Cc1noc(C)c1COc1ccccc1C(=O)NC1CCC(C)CC1 (centres undefined)	none
COc1ccc(OC)c(NC(=O)c2cccc(N3C(=O)C4C5C=CC(C6CC56)C4C3=O)c2)c1 (centres undefined)	KCNH2 WT inh -167
COc1ccc(-c2ccc3c(c2)S(=O)(=O)c2cccc(C(=O)NC4CC4)c2C3=O)cc1OC	TRHR PAM 40
